# PubChem BioAssay (Tox21)
# Several values for one entry are separate records, joined by “and”; a condition that tells them apart may be missing. Identical values can stand only once. Records with an inconclusive call do not appear. A call without a number means that no potency is given here. A structure can be active in one record and inactive in another. Activity calls are given as the source filed them. Unless noted, calls come from the whole dose curve; as a rule, active = well fitted curve in the direction sought with a large enough effect in the repeat runs; inconclusive = weak or mixed curves; inactive = no such curve, though single readings can be large; an effect the other way counts as inactive or inconclusive.
# How the values were obtained:
# [1] = qHTS assay to identify small molecule HDAC inhibitors - cell viability counter screen (AID 1259365); note: series mostly up to about 92 µM; nearly all actives have a fitted effect of over 50% in size
# In short: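 Wild-type HCT-116 cells, 1,500/well, cultured overnight, then compound-treated 2 h at 37 C. Viability measured as ATP luminescence with CellTiter-Glo after 30 min at room temperature.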
# [2] = qHTS assay to identify small molecule agonists of the sonic hedgehog signaling (Shh) pathway - cell viability counter screen (AID 1259366); note: nearly all actives have a fitted effect of over 50% in size
# In short: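 NIH/3T3-derived Gli1-Luc reporter cells, 2,000 per well, received compound after 4 h and were treated about 23 h at 37C. Viability measured in the same wells by CellTiter-Fluor fluorescence after 1 h.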
# [3] = qHTS assay to identify small molecule antagonists of the sonic hedgehog signaling (Shh) pathway - cell viability counter screen (AID 1259367); note: nearly all actives have a fitted effect of over 55% in size
# In short: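 Viability was read by CellTiter-Fluor fluorescence in the same wells, reagent added 23 hr into compound treatment and incubated 1 hr at 37C. The 3T3 Gli1-Luc reporter cells (2,000/well) received conditioned medium after compound and ran 24 hr.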
# [4] = qHTS assay to identify small molecule agonists of the sonic hedgehog signaling (Shh) pathway (AID 1259368; calls by dose curve;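 note: NIH/3T3-derived 3T3Gli1-Luc cells carrying a stable Gli1-driven firefly luciferase reporter; series mostly up to about 92 µM; nearly all actives have a fitted effect of over 15% in size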)
# In short: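 Read-out: firefly luciferase luminescence from a Gli1 response element reporter stably integrated in NIH/3T3-derived 3T3Gli1-Luc cells, measured 30 min at room temperature after reagent addition. Compound exposure lasted 24 hr at 37 C, 5% CO2.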
# [5] = qHTS assay to identify small molecule agonists of the androgen receptor (AR) signaling pathway in the presence of an antagonist - cell viability counter screen (AID 1259379);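 note: MDA-kb2 human breast cancer cells carrying an MMTV luciferase reporter; series mostly up to about 92 µM; nearly all actives have a fitted effect of over 25% in size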
# In short: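 Viability counter screen: CellTiter-Fluor fluorescence, measured in the same wells as the luciferase read-out. MDA-kb2 cells, 3,000/well, with nilutamide at 3.0uM final and compounds at 15 concentrations, 16 hr at 37C, 0% CO2.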
# [6] = qHTS assay to identify small molecule antagonists of the estrogen receptor beta (ER-beta) signaling pathway - cell viability counter screen (AID 1259382); note: nearly all actives have a fitted effect of over 55% in size; note: potency is the fitted concentration of half-maximal effect
# In short: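 Luminescent ATP read-out (CellTiter-Glo, 30 min, RT) taken in the same wells as the bla reporter assay. HEK293T ER-beta-UAS-bla cells in 2% charcoal-stripped FBS were exposed to compounds with 1nM E2 for 16 hr at 37C.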
# [7] = qHTS assay to identify small molecule agonists or antagonists of the thyroid stimulating hormone receptor (TSHR) signaling pathway - wild type cell line counter screen (AID 1259384; calls by dose curve)
# In short: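 Counter screen in untransfected Hek293: compounds (15-point titration, triplicate) plus phosphodiesterase inhibitor Ro20-1724 added after 18 h plating; 30 min RT. Intracellular cAMP via competitive d2/cryptate immunoassay, 1 h incubation.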
# [8] = target: Thyrotropin receptor (Homo sapiens) (UniProt P16473); test: qHTS assay to identify small molecule antagonists of the thyroid stimulating hormone receptor (TSHR) signaling pathway (AID 1259385; calls by dose curve; note: nearly all actives have a fitted effect of over 20% in size; note: potency is the fitted concentration of half-maximal effect)
# Thyrotropin receptor (Homo sapiens), sequence (P16473 whole entry, looked up): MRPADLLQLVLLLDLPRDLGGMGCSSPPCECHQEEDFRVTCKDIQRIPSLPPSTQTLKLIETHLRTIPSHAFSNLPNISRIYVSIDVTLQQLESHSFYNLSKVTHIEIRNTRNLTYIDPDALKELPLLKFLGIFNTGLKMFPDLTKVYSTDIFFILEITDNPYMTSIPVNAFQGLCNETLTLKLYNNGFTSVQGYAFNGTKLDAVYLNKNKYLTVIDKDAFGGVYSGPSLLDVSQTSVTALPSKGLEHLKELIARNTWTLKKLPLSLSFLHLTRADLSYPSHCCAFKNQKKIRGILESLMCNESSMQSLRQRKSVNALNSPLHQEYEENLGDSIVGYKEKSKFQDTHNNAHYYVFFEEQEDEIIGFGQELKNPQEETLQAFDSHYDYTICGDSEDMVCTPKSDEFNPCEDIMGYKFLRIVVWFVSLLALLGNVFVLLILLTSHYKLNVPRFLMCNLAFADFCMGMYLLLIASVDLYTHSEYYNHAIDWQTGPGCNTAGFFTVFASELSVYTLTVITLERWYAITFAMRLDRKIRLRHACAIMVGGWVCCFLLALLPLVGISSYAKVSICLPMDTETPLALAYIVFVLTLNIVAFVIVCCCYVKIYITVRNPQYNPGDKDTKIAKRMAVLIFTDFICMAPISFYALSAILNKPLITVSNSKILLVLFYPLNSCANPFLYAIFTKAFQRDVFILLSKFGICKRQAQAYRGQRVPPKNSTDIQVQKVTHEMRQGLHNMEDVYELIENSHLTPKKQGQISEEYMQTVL
# In short: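 Antagonist mode: compound-treated TSHR-expressing HEK293 cells were stimulated with 1.5 ng/mL TSH (final) in presence of Ro20-1724 for 30 min at RT. HTRF cAMP detection after 1 h; each compound tested at 15 concentrations, triplicate.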
# [9] = qHTS assay to identify small molecule agonists of the estrogen receptor alpha (ER-alpha) signaling pathway in the presence of an antagonist - cell viability counter screen (AID 1259386);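 note: series mostly up to about 92 µM; cells exposed to compounds for 22 h at 37 °C before the viability read; nearly all actives have a fitted effect of over 30% in size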
# In short: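 Read-out: CellTiter-Fluor fluorescence after 1hr reagent incubation, measured in the same wells as the luciferase readout. VM7Luc4E2 cells were exposed to 15 compound concentrations with 10.0nM ICI-182,780 for 22hr at 37C.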
# [10] = target: Progesterone receptor (Homo sapiens) (UniProt P06401); test: qHTS assay to identify small molecule agonists of the progesterone receptor (PR) signaling pathway (AID 1346784; calls by dose curve; note: nearly all actives have a fitted effect of over 30% in size; note: potency is the fitted concentration of half-maximal effect)
# Progesterone receptor (Homo sapiens), sequence (P06401 whole entry, looked up): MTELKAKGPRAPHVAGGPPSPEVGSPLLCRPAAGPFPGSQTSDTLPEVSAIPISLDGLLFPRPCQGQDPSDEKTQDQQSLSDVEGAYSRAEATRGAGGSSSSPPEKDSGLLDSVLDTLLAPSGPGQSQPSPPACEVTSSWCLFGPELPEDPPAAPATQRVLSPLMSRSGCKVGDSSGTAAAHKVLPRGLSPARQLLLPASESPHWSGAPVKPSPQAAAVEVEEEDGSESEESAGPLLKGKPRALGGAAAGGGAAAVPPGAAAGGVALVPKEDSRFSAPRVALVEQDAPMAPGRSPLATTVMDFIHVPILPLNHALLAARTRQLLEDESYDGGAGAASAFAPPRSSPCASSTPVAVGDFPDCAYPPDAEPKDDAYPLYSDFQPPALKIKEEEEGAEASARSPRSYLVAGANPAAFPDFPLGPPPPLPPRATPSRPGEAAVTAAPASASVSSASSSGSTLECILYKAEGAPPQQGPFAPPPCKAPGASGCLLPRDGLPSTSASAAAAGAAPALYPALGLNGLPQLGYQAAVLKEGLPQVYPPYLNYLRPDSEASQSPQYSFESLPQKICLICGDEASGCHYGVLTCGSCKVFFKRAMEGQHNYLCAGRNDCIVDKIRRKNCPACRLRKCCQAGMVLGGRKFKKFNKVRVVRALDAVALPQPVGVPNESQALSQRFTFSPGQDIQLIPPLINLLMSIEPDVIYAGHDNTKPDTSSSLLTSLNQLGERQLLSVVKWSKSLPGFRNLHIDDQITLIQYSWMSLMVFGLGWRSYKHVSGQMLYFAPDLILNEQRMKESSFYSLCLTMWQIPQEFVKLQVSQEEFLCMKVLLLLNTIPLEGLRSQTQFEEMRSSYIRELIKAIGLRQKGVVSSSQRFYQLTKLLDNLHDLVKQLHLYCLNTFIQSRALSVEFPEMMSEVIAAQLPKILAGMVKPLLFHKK
# In short: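 PR-UAS-bla HEK 293T cells (beta-lactamase reporter under UAS) in 2% charcoal-stripped FBS, dosed with 23 nL compound after 6 hr, incubated 16hr at 37C. LiveBLAzer B/G FRET substrate added, fluorescence read after 2 hours.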
# [11] = target: Progesterone receptor (Homo sapiens) (UniProt P06401); test: qHTS assay to identify small molecule antagonists of the progesterone receptor (PR) signaling pathway (AID 1346795; active = well fitted inhibition curve with a large enough effect in the signal ratio in the repeat runs, not every such curve was filed as active; the % refers to the signal ratio; note: potency is the fitted concentration of half-maximal effect)
# In short: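 PR-UAS-bla HEK293T cells with beta-lactamase reporter under UAS control, in 2% charcoal-stripped FBS, treated with compounds plus 1 nM promegestone (R5020, final) for 16 hr at 37C. Read-out: FRET beta-lactamase substrate fluorescence after 2 hr at room temperature.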
# [12] = qHTS assay to identify small molecule antagonists of the progesterone receptor (PR) signaling pathway - cell viability counter screen (AID 1346798); note: nearly all actives have a fitted effect of over 50% in size; note: potency is the fitted concentration of half-maximal effect
# In short: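 PR-UAS-bla HEK293T cells, 3,000/well in 2% charcoal-stripped FBS medium, dosed with compounds plus R5020 agonist and incubated 16 h at 37C. Viability then measured in the same wells by CellTiter-Glo luminescence after 30 min at RT.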
# [13] = qHTS assay to identify small molecule agonists of the progesterone receptor (PR) signaling pathway - cell viability counter screen (AID 1346799; calls by dose curve; note: nearly all actives have a fitted effect of over 45% in size; note: potency is the fitted concentration of half-maximal effect)
# In short: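 Counter screen in the PR-UAS-bla HEK293T wells (2% charcoal-stripped FBS, 16 h compound exposure at 37 C) after the bla read. CellTiter-Glo added, 30 min at room temperature, luminescence read as cell viability.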
# [14] = qHTS assay to identify small molecule antagonists of the TGF-beta/Smad signaling pathway - cell viability counter screen (AID 1346824); note: nearly all actives have a fitted effect of over 50% in size
# In short: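 Cytotoxicity counter-screen run in the same wells as the beta-lactamase Smad reporter read: CellTiter-Glo luminescence after 30 min at room temperature. HEK 293T SBE-bla cells had 5 hr compound exposure at 37 C with TGF-beta1 (0.25 ng/mL stock).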
# [15] = target: Estrogen receptor beta (Homo sapiens) (UniProt Q92731); test: qHTS assay to identify small molecule agonists of the estrogen receptor beta (ER-beta) signaling pathway (AID 1259377; active = well fitted activation curve with a large enough effect in the signal ratio in the repeat runs, not every such curve was filed as active; the % refers to the signal ratio)
# Estrogen receptor beta (Homo sapiens), sequence (Q92731 whole entry, looked up): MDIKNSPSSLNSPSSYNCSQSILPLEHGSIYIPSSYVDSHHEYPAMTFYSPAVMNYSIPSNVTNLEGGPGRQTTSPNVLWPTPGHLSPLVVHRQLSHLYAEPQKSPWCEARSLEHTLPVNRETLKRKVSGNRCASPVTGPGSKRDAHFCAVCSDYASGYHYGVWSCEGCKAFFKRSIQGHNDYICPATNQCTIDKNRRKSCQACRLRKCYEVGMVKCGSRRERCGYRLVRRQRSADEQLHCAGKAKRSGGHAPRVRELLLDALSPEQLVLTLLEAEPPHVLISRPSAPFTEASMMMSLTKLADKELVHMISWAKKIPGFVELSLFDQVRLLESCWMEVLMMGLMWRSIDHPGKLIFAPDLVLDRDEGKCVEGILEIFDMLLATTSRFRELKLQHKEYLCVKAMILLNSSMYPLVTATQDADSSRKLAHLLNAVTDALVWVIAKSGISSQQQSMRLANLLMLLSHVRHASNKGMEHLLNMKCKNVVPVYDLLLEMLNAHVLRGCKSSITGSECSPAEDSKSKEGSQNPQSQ
# In short: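 ER-beta-UAS-bla HEK293T cells in medium with 2% charcoal-stripped FBS were exposed to compounds for 16 h at 37C. Beta-lactamase reporter activity was read as fluorescence after 2 h with LiveBLAzer B/G FRET substrate at room temperature.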
# [16] = target: Estrogen receptor beta (Homo sapiens) (UniProt Q92731); test: qHTS assay to identify small molecule antagonists of the estrogen receptor beta (ER-beta) signaling pathway (AID 1259378; active = well fitted inhibition curve with a large enough effect in the signal ratio in the repeat runs, not every such curve was filed as active; the % refers to the signal ratio; note: potency is the fitted concentration of half-maximal effect)
# In short: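 Antagonist mode: compounds added to beta-lactamase reporter HEK293T ER-beta-UAS cells stimulated with E2 (1nM final), 16 hr at 37C. LiveBLAzer B/G FRET substrate, 2 hours room temperature, fluorescence read-out.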
# [17] = qHTS assay to identify small molecule agonists of the estrogen receptor beta (ER-beta) signaling pathway - cell viability counter screen (AID 1259380); note: nearly all actives have a fitted effect of over 30% in size; note: potency is the fitted concentration of half-maximal effect
# In short: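 Luminescence read-out (CellTiter-Glo, 30 min, room temp) taken in the same wells as the beta-lactamase reporter assay; ER-beta-UAS-bla HEK293T cells exposed to DMSO-dissolved compounds for 16 hr at 37C in 2% charcoal-stripped FBS medium.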
Structure (SMILES),outcome [1],Potency [2],Potency [3],outcome [4],Potency [5],Potency [6],outcome [7],Potency [8],Potency [9],Potency [10],Potency [11],Potency [12],Potency [13],Potency [14],Potency [15],Potency [16],Potency [17]
CCCCCCCCC/C=C/CC1CC(=O)OC1=O (configuration not stated),inactive,inactive,inactive,inactive,inactive,inactive,inactive,inactive,inactive,inactive,inactive,inactive,inactive,inactive,,,
O=c1[nH]nnc2ccccc12,inactive,inactive,inactive,inactive,inactive,inactive,inactive,inactive,inactive,inactive,inactive,inactive,inactive,inactive,inactive,inactive,inactive
O=c1[nH]c(=O)n([C@H]2CCCO2)cc1F,inactive,inactive,inactive,inactive,inactive,inactive,inactive,inactive,inactive,inactive,inactive,inactive,inactive,inactive,,inactive,inactive
ON=C1CCCCC1,inactive,inactive,inactive,inactive,inactive,inactive,inactive,inactive,inactive,inactive,inactive,inactive,inactive,inactive,inactive,inactive,inactive
O=C(Oc1ccccc1)c1ccccc1,inactive,inactive,inactive,inactive,inactive,inactive,inactive,inactive,inactive,inactive,inactive,inactive,inactive,inactive,inactive,inactive,inactive
CN(C)CCC(c1ccccc1)c1ccccn1 (configuration not stated),inactive,inactive,inactive,inactive,inactive,inactive,inactive,inactive,inactive,inactive,inactive,inactive,inactive,inactive,inactive,inactive,inactive
CCCCCC1=CCCC1=O,inactive,inactive,inactive,inactive,inactive,inactive,inactive,inactive,inactive,inactive,inactive,inactive,inactive,inactive,inactive,inactive,inactive
CC1=CCC2CC1C2(C)C (configuration not stated),inactive,inactive,inactive,inactive,inactive,inactive,inactive,inactive,inactive,inactive,inactive,inactive,inactive,inactive,inactive,inactive,inactive
O=C(O)CCCC[C@@H]1SC[C@@H]2NC(=O)N[C@@H]21,inactive,inactive,inactive,inactive,inactive,inactive,inactive,inactive,inactive,,,inactive,inactive,inactive,inactive,inactive,inactive
CC1CCC2CC1C2(C)C (configuration not stated),inactive,inactive,inactive,inactive,inactive,inactive,inactive,inactive,inactive,inactive,inactive,inactive,inactive,inactive,inactive,inactive,inactive
COc1ccc2cc([C@H](C)C(=O)O)ccc2c1,inactive,inactive,inactive,inactive,inactive,inactive,inactive,inactive,inactive,inactive,inactive,inactive,inactive,inactive,,,inactive
CC(C)(C)[C@@H](O)[C@@H](Cc1ccc(Cl)cc1)n1cncn1,inactive,inactive,inactive,inactive,inactive,inactive,inactive,inactive,inactive,inactive,48.2 µM (active),inactive,inactive,inactive,inactive,inactive,inactive
CCCCC(CC)COC(=O)C(C#N)=C(c1ccccc1)c1ccccc1 (configuration not stated),inactive,inactive,inactive,inactive,inactive,inactive,inactive,61.1 µM (active),inactive,inactive,8.63 µM (active),inactive,,inactive,inactive,19.3 µM (active),inactive
CC[C@H](C)C(=O)O[C@H]1C[C@@H](C)C=C2C=C[C@H](C)[C@H](CC[C@@H]3C[C@@H](O)CC(=O)O3)[C@H]21,inactive,inactive,inactive,inactive,inactive,39.1 µM (active) and 26.6 µM (active),inactive,inactive,inactive,inactive,inactive,62 µM (active),7.66 µM (active),inactive,inactive,,34.9 µM (active) and 30.5 µM (active) and 15 µM (active)
COc1cc(Cc2cnc(N)nc2N)cc(OC)c1OC,inactive,inactive,inactive,inactive,inactive,inactive,inactive,inactive,inactive,5.43 µM (active) and inactive,inactive,inactive,inactive,inactive,inactive,inactive,inactive
OCCOCCN1CCN(C2=Nc3ccccc3Sc3ccccc32)CC1,inactive,inactive,inactive,inactive,inactive,inactive,inactive,inactive,inactive,inactive,inactive,inactive,inactive,inactive,inactive,inactive,13.3 µM (active)
